Values without a mark were called inactive. Calls of active or inactive are those of the source. Calls follow the shape of the dose curve; as a rule, active = well fitted cell-killing curve with a large enough effect in the repeat runs; inconclusive = weak or mixed curves, or effect the other way; inactive = flat fitted curve, though single readings scatter.
% is scaled to controls: 0 for no effect and ±100 for the full control effect; potency is read from the fitted curve at half-maximal effect.

A short description of the assay: qHTS assay to identify small molecule HDAC inhibitors - cell viability counter screen (AID 1259365). Also: nearly all actives have a fitted effect of over 50% in size. The following applies: HCT-116 viability, CellTiter-Glo ATP luminescence, 2 h; series mostly up to 92.4 µM; activity change, negative = cytotoxicity: at the top concentration. The text has this: U.S. Tox21 Program National Center for Advancing Translational Sciences [NCATS] NIH Chemical Genomics Center [NCGC] U.S. Environmental Protection Agency [EPA] National Institutes of Environmental Health Sciences [NIEHS] National Toxicology Program [NTP] U.S. Food and Drug Administration [FDA] Tox21 Assay Overview: Histone deacetylases (HDACs) are a group of epigenetic enzymes that regulate gene expression by histone deacetylation. HDACs are capable of introducing epigenetic modifications and such aberrations contribute to the onset and progression of several human diseases, thus making HDACs a popular therapeutic target. For identifying endogenous class I/II HDAC inhibitors a homogenous, luminogenic HDAC I/II cell based assay was used to measure the relative activity of class I and II HDACs from cells. Wild type HCT-116 cells were used to screen Tox21 compound libraries for identifying class I/II HDAC inhibitors.
Tox21 Assay Protocol Summary: HCT-116 cells were dispensed at 1,500 per well in 5uL of culture medium into white solid bottom 1536-well plates (Greiner Bio-One, Monroe, NC) using a Multidrop Combi (Thermo Scientific, Waltham, MA) dispenser. The assay plates were incubated at 37 C and 5% CO2 for an overnight, and then 23nL of compounds dissolved in DMSO and positive control were transferred using a Pintool station (Wako, San Diego, CA). The assay plates were incubated at 37C and 5% CO2 for 2hr. After compound treatment, 4uL of CellTiter-Glo reagent (Promega Corporation, Madison, WI) was added to each well of the assay plates using Flying Reagent Dispenser (FRD, Aurora Discovery, San Diego, CA) and incubated the assay plates at room temperature for 30min. The luminescence signal was quantified using a ViewLux plate reader (Perkin Elmer, Shelton, CT).
As for `CCOP(=O)(OCC)Oc1nc(Cl)c(Cl)cc1Cl`, the “activity change, negative = cytotoxicity” value was -7.5%.
On to `Nc1c(Cl)c(Cl)c(Cl)c(Cl)c1Cl`, for which the “activity change, negative = cytotoxicity” value was 3.2%.
For `COP(=S)(NC(C)C)Oc1ccc(C)cc1[N+](=O)[O-]` (stereo not given), the “activity change, negative = cytotoxicity” value is -7.16%.
For `CCn1cc[n+](C)c1` (tested in a mixture with another compound), the “activity change, negative = cytotoxicity” value is 1.67%.
In the case of `COc1c2c(cc3c1OCO3)CCN(C)C2`, the “activity change, negative = cytotoxicity” value was -3.3% [at 42.5 µM].
The same measure, in the same setting: the result for `ClC(Cl)C(Cl)(Cl)Cl` reads -7.43%; that for `OCC(Br)CBr` (stereo not given), -1.77%; that for `C=CCBr`, -1%.
As for `CCCCN(CCCC)C(=S)S`, the “activity change, negative = cytotoxicity” value is -2.95%.
On the same count and under the same terms, in the case of `CCCCCON=O` it was 0.0099%; in that of `CC(Cl)CCl` (stereo not given), 2.72%; in that of `CN1[C@@H]2CC[C@H]1CC(O)C2` (stereo not given in full), 5.64%.
Consider `C#CCC1=C(C)C(OC(=O)C2C(C=C(C)C)C2(C)C)CC1=O` (stereo not given), for which the “activity change, negative = cytotoxicity” value is -0.0943%.
On to `O=S1OCC2C(CO1)C1(Cl)C(Cl)=C(Cl)C2(Cl)C1(Cl)Cl` (stereo not given), for which the Potency entry is “inactive”.
Consider `CNC(C)(C)Cc1ccccc1`, for which the “activity change, negative = cytotoxicity” value is -0.0374% [at 42.5 µM].
The same measure, in the same setting: in the case of `CN(C)CCc1c[nH]c2ccccc12` it was -4.87%; in that of `CCCCCCCc1ccc(O)cc1`, -11.8%; in that of `O=C(O)[C@H](O)[C@@H](O)C(=O)O`, 4.55%.
Same read-out and setting: the result for `C[C@]12C/C(=C/O)C(=O)C[C@@H]1CC[C@@H]1[C@@H]2CC[C@@]2(C)[C@H]1CC[C@]2(C)O` reads 19.4% [at 42.5 µM]; that for `Oc1ccc2[nH]cc(CCCCN3CC=C(c4ccccc4)CC3)c2c1`, -1.39% [at 42.5 µM].
On the same count and under the same terms, the result for `O=P(Cl)(Cl)Cl` reads 9.86%; that for `N#Cc1ccc(N(CC(N)=O)CC(F)(F)F)cc1C(F)(F)F`, -0.0836%.
In the case of `CCCN`, the “activity change, negative = cytotoxicity” value was -4.52%.
As for `ClC1(Cl)C2(Cl)C3(Cl)C4(Cl)C(Cl)(Cl)C5(Cl)C3(Cl)C1(Cl)C5(Cl)C24Cl` (stereo not given), the “activity change, negative = cytotoxicity” value was 1%.
Still for that read-out and setting: in the case of `BrCC(Br)(Br)Br` it was -1.5%.
For the compound `C=CC(=O)[O][Sn]([CH2]CCC)([CH2]CCC)[CH2]CCC`, the Potency was 19.3 µM (active).
In the case of `C=Cc1cccc(CCl)c1`, the “activity change, negative = cytotoxicity” value was 3.31% [at 240 µM].
`CCCC[N+]1(C)CCCC1` (tested in a mixture with another compound): the “activity change, negative = cytotoxicity” value was 14.1%.
The same measure, in the same setting: the result for `CCC(C)Br` (stereo not given) reads -1.21%.
The same measure, in the same setting: in the case of `BrCCCBr` it was 2.49%.
For `C=C(C)C(=O)[O][Sn]([CH2]CCC)([CH2]CCC)[CH2]CCC`, the Potency was 12.2 µM (active).
Consider `CN=C=O`, for which the “activity change, negative = cytotoxicity” value was 0.449%.
Still for that read-out and setting: the result for `CCCCN(CCCC)C(=S)[S-].CCCCN(CCCC)C(=S)[S-].[Ni+2]` reads 3.92% [at 42.5 µM].
Regarding `O=C1C(Cl)=C(Cl)C(=O)C(Cl)=C1Cl`, the Potency result is “inactive”.
Consider `[O-][Cl+3]([O-])([O-])O`, for which the “activity change, negative = cytotoxicity” value was 0.344%.
Same read-out and setting: the result for `COP(=S)(OC)Oc1nc(Cl)c(Cl)cc1Cl` reads -6.03%; that for `CC(C)[C@@H](Nc1ccc(C(F)(F)F)cc1Cl)C(=O)OC(C#N)c1cccc(Oc2ccccc2)c1` (stereo not given in full), -7.2%; that for `Nc1nc(N)c(N)c(N)n1`, 5.21%.
Same read-out and setting: in the case of `CN1C2CCC(C)(C)C1CC(OC(=O)C(O)(c1cccs1)c1cccs1)C2` (stereo not given) it was -0.715% [at 42.5 µM]; in that of `CC(C)(C)c1ccc(OP(=O)(Oc2ccccc2)Oc2ccccc2)cc1`, -8.46%.

The values are drawn from PubChem BioAssay (Tox21).
